# According to PubChem BioAssay (NCATS):
# Activity calls are given as the source filed them. Where a call stands in place of a potency, no number is given. Calls follow the shape of the dose curve; as a rule, active = well fitted inhibition curve with a large enough effect; inconclusive = small, poorly fitted or top-dose-only effect; inactive = flat fitted curve, though single readings scatter.
# Target: DNA dC->dU-editing enzyme APOBEC-3G (Homo sapiens) (UniProt Q9HC16)
# Assay: qHTS for inhibitors of Vif-A3G interactions: Validation (AID 588379)
# Settings: Vif-A3G protein interaction assay; series mostly up to 46.1 µM
# Summary of the method: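 Yellow fluorescence (Ex 488, Em 500-530) of Vif-coexpressing HeLa A3G-eYFP cells, scanned by Acumen cytometer, reports blocked A3G degradation. Cells plated at 700/well overnight at 37 deg C before compound addition, then a further overnight compound incubation at 37 deg C.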
# Potency is read from the fitted curve at half-maximal effect.
# Chain of DNA dC->dU-editing enzyme APOBEC-3G (Homo sapiens) (Q9HC16 whole entry, looked up): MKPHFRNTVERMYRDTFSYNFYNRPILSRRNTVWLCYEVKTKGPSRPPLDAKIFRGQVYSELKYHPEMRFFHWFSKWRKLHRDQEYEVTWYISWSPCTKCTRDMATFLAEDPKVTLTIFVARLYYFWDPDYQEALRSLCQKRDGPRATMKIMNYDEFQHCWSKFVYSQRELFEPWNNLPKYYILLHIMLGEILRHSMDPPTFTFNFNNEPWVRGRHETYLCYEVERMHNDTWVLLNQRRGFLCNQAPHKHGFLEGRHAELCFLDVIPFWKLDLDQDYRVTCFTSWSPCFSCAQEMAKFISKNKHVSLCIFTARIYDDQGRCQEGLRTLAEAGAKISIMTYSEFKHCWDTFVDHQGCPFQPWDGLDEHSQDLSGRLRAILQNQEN
row,SMILES,Potency
1,Cc1nc2c(OCc3ccccc3)cccn2c1CC#N,inactive
2,CCCn1c(=O)c(C)cn2nc(N)nc12,inactive
3,COc1cc(CNC(=O)CCCCCCC(C)C)ccc1O,inactive
4,CCn1c(=O)[nH]c2cc(Cl)c(Cl)cc21,inactive
5,CC(=O)N[C@@H](Cc1c[nH]c2ccccc12)C(=O)OCc1cc(C(F)(F)F)cc(C(F)(F)F)c1,inactive
6,O=C(O)C1=CCCNC1,inactive
7,CC(C)NC[C@H](O)COc1ccc(CC(N)=O)cc1,inactive
8,NC(N)=NC(N)=Nc1cccc(Cl)c1,inactive
9,O=C(O)c1ccccc1Nc1cccc(OCc2ccc3ccccc3n2)c1,inactive
10,Oc1cc(O)c2c(c1)O[C@H](c1ccc(O)c(O)c1)[C@@H](O)C2,inactive
11,NCCCCN=C(N)N,inactive
12,NS(=O)(=O)c1cccc2c1c([N+](=O)[O-])cc1nc(O)c(O)nc12,inactive
13,CN1CCN(c2nc3cc(C(F)(F)F)ccc3n3cccc23)CC1,inactive
14,CCc1ccc2c(-c3cccc(Cl)c3)nc(=O)n(CC)c2n1,inactive
15,COc1ccc(CCN(C)CCc2ccc(OC)c(OC)c2)cc1OC,inactive
16,C=C1C(=O)O[C@@H]2[C@H]3O[C@]3(C)CCC=C(C)CC[C@@H]12,inactive
17,N=C(N)SCCc1cnc[nH]1,inactive
18,CNC(=O)c1cc2c(cn1)[nH]c1ccccc12,inactive

row,SMILES,Potency
1,CSC(=N)N,inactive
2,O=C1Nc2ccc(I)cc2/C1=C/c1cc(Br)c(O)c(Br)c1,4.22 µM (active)
3,O=S(=O)(c1cccc2c(Cl)cccc12)N1CCCNCC1,inactive
4,N[C@H](C(=O)O)c1cc(O)cc(O)c1,inactive
5,CCCCCC[C@@H]([C@@H](C)O)n1cnc2c(N)ncnc21,inactive
6,Cc1nc(N=Nc2cc(S(=O)(=O)O)c3cc([N+](=O)[O-])cc(S(=O)(=O)O)c3c2)c(COP(=O)(O)O)c(C=O)c1O,inactive
7,CC(C)(CO)Cc1cc(C(C)(C)C)c(O)c(C(C)(C)C)c1,inactive
8,O=[N+]([O-])c1cccc2cn[nH]c12,inactive
9,NCCCNCCCCNCCCN,inactive
10,O=C(O)c1cccnc1C(=O)O,inactive
11,CN(C)CCCc1cc(C(=O)Nc2ccc(-c3ccncc3)cc2)ccc1O,inactive
12,Cn1cc(C(=O)OCC2CCN(CCNS(C)(=O)=O)CC2)c2ccccc21,inactive
13,CCCn1c(=O)c2[nH]c(C3CCCC3)nc2n(CCC)c1=O,inactive
14,O=C(O)C1=CCCN(CCON=C(c2ccccc2)c2ccccc2)C1,inactive
15,O=C(O)C1=CCNCC1,inactive
16,O=[N+]([O-])c1cccc2c(Br)[nH]nc12,inactive
17,OC1(c2ccc(Cl)cc2)CCN(Cc2c[nH]c3ccccc23)CC1,inactive
